High-throughput results: PubChem BioAssay, NMMLSC
Rows were chosen to be rich in hits. Some 1.1% of all compounds tested hit in one or more screens of this group.
MEP2-GFP yeast: modulators of MEP2-GFP levels in yeast, primary screen, S. cerevisiae, multiplex flow cytometry, MLPCN library. S. cerevisiae MEP2-GFP strain, 3 h; 100% = DMSO control level. GFP response vs DMSO, % at 10 µM. 330,000 compounds, 0.51% hits;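 active = GFP response versus DMSO above a set limit, roughly screen mean plus 3 SD, cut at about 180% in these data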;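 note: median GFP fluorescence of the barcode-gated MEP2-GFP cells per well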
CIT2-GFP yeast: modulators of CIT2-GFP expression in yeast, primary screen, S. cerevisiae, GFP fusion, multiplex flow cytometry, MLPCN library; S. cerevisiae CIT2-GFP strain, 3 h; 100 means same as DMSO wells; GFP response vs DMSO, % at 10 µM; 320,000 compounds, 0.065% hits; AID 2029, 2009;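 active = GFP response relative to DMSO above a set limit, near the screen mean plus 3 SD, cut at about 150% in these data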;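 note: ratio of well median GFP fluorescence to mean of DMSO wells on the plate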
VLA-4 inh: inhibition in human VLA-4 binding assay, primary screen, VLA-4 allosteric modulator project, MLPCN library, flow cytometry, VLA-4 expressing cells | Integrin alpha-4 (Homo sapiens), P13612 | ligand binding flow cytometry | inhibition, % (about 7 µM as worked out from the volumes in the protocol) | 330,000 compounds, 0.2% hits; in the data active = inhibition above about 50%
Target sequence (P13612 whole entry, looked up): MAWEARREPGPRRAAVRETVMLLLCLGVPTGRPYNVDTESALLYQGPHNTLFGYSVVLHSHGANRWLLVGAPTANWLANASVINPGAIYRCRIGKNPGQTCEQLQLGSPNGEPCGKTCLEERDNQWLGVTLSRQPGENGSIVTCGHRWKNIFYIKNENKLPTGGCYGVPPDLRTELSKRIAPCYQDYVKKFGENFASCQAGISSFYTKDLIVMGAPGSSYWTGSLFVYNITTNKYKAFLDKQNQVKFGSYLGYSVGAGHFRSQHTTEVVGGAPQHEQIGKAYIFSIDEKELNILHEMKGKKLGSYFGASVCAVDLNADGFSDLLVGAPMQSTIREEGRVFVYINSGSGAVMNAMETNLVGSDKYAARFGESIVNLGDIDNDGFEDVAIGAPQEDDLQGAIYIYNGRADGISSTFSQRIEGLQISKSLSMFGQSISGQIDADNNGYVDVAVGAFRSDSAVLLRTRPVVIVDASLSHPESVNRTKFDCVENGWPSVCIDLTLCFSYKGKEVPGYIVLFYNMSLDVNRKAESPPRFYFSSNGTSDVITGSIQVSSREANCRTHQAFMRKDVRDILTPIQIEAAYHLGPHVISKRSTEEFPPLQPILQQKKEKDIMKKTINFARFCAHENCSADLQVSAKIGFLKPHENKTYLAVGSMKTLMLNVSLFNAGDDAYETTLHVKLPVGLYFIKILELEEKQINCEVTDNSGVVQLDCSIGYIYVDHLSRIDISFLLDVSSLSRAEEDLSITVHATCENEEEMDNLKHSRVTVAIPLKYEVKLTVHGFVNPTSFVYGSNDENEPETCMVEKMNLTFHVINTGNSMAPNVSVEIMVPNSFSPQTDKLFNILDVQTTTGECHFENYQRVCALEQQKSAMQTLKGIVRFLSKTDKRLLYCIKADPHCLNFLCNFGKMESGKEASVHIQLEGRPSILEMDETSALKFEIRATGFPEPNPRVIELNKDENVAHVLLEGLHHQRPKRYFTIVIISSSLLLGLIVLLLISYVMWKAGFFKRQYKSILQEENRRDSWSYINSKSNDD
RPL19A-GFP yeast: RPL19A-GFP expression modulators in yeast, primary screen, cell-based, S. cerevisiae, multiplex flow cytometry, MLPCN | AID 2025, 2009 | S. cerevisiae RPL19A-GFP strain, 3 h; active compounds read low | 330,000 compounds, 0.3% hits | percent response vs DMSO, % at 10 µM;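 active = percent response vs DMSO below 50%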;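 note: median channel GFP fluorescence of the barcoded RPL19A-GFP strain; ratio of sample median GFP to plate DMSO average so 100% = DMSO; lower means less RPL19A-GFP as with rapamycin TOR inhibition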
AGP1 TOR yeast: modulators of AGP1-GFP expression in yeast TOR pathway, primary screen, cell-based, multiplex flow cytometry, S. cerevisiae, MLPCN library. 3 h; GFP as percent of DMSO wells. GFP response vs DMSO, % at 10 µM. 320,000 compounds, 0.02% hits;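 active = GFP response relative to DMSO above a set limit, near screen average plus 3 SD, cut at about 150% in these data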;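 note: median GFP channel fluorescence of the gated AGP1 strain per well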
LAP4 TOR yeast: modulators of LAP4-GFP expression in yeast, primary screen, S. cerevisiae, multiplex flow cytometry, MLPCN library. 3 h; median GFP as percent of DMSO wells. GFP response vs DMSO, % at 10 µM. 320,000 compounds, 0.34% hits;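 active = GFP response vs DMSO above a set limit, about the screen mean plus 3 SD, cut at about 150% in these data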
LAP4 cherry2: LAP4-GFP expression modulators in yeast, confirmation, cell-based, second cherry pick, flow cytometry. shares compounds with LAP4 TOR yeast. S. cerevisiae LAP4-GFP strain, 3 h. GFP response vs DMSO, % at 10 µM. 590 compounds, 20% hits. AID 2621, 2010;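 active = GFP signal as percent of the solvent control above about 150%, meaning raised reporter expression, limit read from the data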;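 note: ratio of well median GFP fluorescence to plate DMSO mean so 100% = DMSO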
MEP2 cherry2: modulators of MEP2-GFP levels in yeast, confirmation, S. cerevisiae, flow cytometry GFP, second cherry picks | shares compounds with LAP4 TOR yeast | S. cerevisiae MEP2-GFP strain, 3 h | GFP response vs DMSO, % at 10 µM | 590 compounds, 10% hits | AID 2622, 2010;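 active = GFP signal above 150% of the solvent control wells, that is a rise of more than half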;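 note: median channel GFP fluorescence of all gated yeast cells per well; ratio of median GFP to plate DMSO average so 100% = DMSO level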
RPL19A GFP CP2: RPL19A-GFP modulators in TOR pathway yeast, confirmation, cell-based, S. cerevisiae, flow cytometry, second cherry pick. shares compounds with LAP4 TOR yeast. S. cerevisiae RPL19A-GFP strain, 3 h; active compounds read low; 100% means same as DMSO wells. GFP response vs DMSO, % at 10 µM. 590 compounds, 3% hits. AID 2623, 2010;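 active = under 65% GFP response relative to DMSO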;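 note: median GFP channel fluorescence per well over the all cells gate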
CIT2-GFP pick2: modulators of CIT2-GFP expression in yeast, confirmation, flow cytometry, second cherry pick, single plex; shares compounds with LAP4 TOR yeast; S. cerevisiae CIT2-GFP strain, 3 h; DMSO control wells read 100%; GFP response vs DMSO, % at 10 µM; 590 compounds, 8% hits;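 active = GFP response vs DMSO above about 150%, limit read from the data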;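 note: median green fluorescence per well over all gated yeast cells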
AGP1-GFP pick2: AGP1-GFP expression modulators, hit retest, confirmation, cell-based, flow cytometry, S. cerevisiae, cherry pick set 2. AID 2643, 2010. shares compounds with LAP4 TOR yeast. S. cerevisiae AGP1-GFP strain, 3 h. 590 tested, under 10 active. percent response vs DMSO, % at 10 µM;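 active = over 150 percent of DMSO response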;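 note: median GFP channel fluorescence over all cells without mother daughter split; sample median GFP divided by mean DMSO control so 100% equals DMSO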
s288c autofluor: compound autofluorescence in yeast s288c, dose response, artefact control for yeast TOR pathway GFP screen, s288c strain. AID 2757, 2010. 610 tested, under 10 active. fluorescence change (kMESF span) at 33 µM. S. cerevisiae s288c, 520 nm autofluorescence, flow cytometry, 3 h; active compounds read high; zero means same as solvent-only cells. shares compounds with LAP4 TOR yeast;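 active = fluorescence span over the dose series, or activity score, above about 33, limit read from the data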
An asterisk follows results filed as active; x = no result given.

SMILES | MEP2-GFP yeast | CIT2-GFP yeast | VLA-4 inh | RPL19A-GFP yeast | AGP1 TOR yeast | LAP4 TOR yeast | LAP4 cherry2 | MEP2 cherry2 | RPL19A GFP CP2 | CIT2-GFP pick2 | AGP1-GFP pick2 | s288c autofluor
CCOC(=O)N1CCc2c(sc(NC(=O)c3ccc(Cl)s3)c2C(N)=O)C1 | 91.1 | 77.1 | 29.0 | 86.4 | 87.0 | 183.3* | 125.2 | 96.1 | 99.3 | 112.6 | 95.5 | x
CCN(Cc1ccccc1)S(=O)(=O)c1c(C(=O)N2CCCC2)c(C)n(C)c1C | 110.6 | 114.4 | -0.9 | 105.0 | 106.4 | 113.9 | x | x | x | x | x | x
CCc1nc2ccccc2c(=O)n1NC(=O)c1c(O)c2cccc3c2n(c1=O)CCC3 | 83.3 | 81.0 | 2.4 | 57.2 | 58.5 | 92.6 | 114.2 | 129.3 | 63.8* | 122.4 | 39.0 | 2.22
N#CCCN(C(=O)COC(=O)CCc1c[nH]c2ccccc12)c1ccccc1 | 104.0 | 95.2 | -7.6 | 95.2 | 99.9 | 103.5 | x | x | x | x | x | x
CCN1CCN(C(=O)C2=CC(c3ccc(OC)cc3)=NS(=O)(=O)N2C)CC1 | 127.4 | 91.5 | -16.3 | 83.4 | 108.5 | 167.4* | 101.2 | 103.1 | 98.5 | 101.5 | 100.7 | x
Nc1cc(S(=O)(=O)Nc2ccccc2Cl)ccc1N1CCCCC1 | 90.6 | 103.9 | 11.2 | 93.9 | 100.1 | 101.2 | x | x | x | x | x | x
COc1ccc(NC(=O)C2CCN(C(=O)c3ccc(OC)cc3)CC2)cc1 | 104.5 | 94.0 | -13.6 | 98.3 | 105.1 | 101.2 | x | x | x | x | x | x
O=C(/C=C/c1ccccc1)c1cc(Br)ccc(=O)c1O | 84.7 | 87.9 | -2.0 | 92.5 | 79.9 | 117.6 | 145.3 | 153.7* | 72.3 | 162.7* | 86.8 | 23.4
Cc1cc(C)cc(NC(=O)CN2CCC(NC(=O)c3ccccc3F)CC2)c1 | 102.4 | 98.3 | -6.4 | 100.5 | 102.6 | 100.7 | x | x | x | x | x | x
Cc1cc(C)cc(N(C(=O)c2csnn2)C(C(=O)NC2CCCCC2)c2cccnc2)c1 (centres undefined) | 96.6 | 99.4 | 7.6 | 96.0 | 99.5 | 93.6 | x | x | x | x | x | x
CC(C)(C)c1ccc(C(=O)Nc2ccccc2NC(=O)c2ccco2)cc1 | 94.4 | 94.9 | 6.8 | 93.3 | 95.5 | 87.7 | x | x | x | x | x | x
O=[N+]([O-])c1ccc(-c2cn3nc(-c4ccccc4)c(-c4ccccc4)nc3n2)cc1 | 260.9* | 118.6 | 4.2 | 105.1 | 50.4 | 170.7* | x | x | x | x | x | 3.13
Oc1c(CN2CCCCC2)cc(Br)c2cccnc12 | 119.1 | 112.1 | -11.2 | 91.1 | 106.7 | 226.6* | x | x | x | x | x | 1.11
CC(C)(C)c1nnc(N/N=C/c2cc(Br)ccc2O)n(N)c1=O | 102.9 | 94.8 | 21.8 | 87.6 | 98.8 | 185.3* | 215.4* | 139.7 | 98.2 | 114.0 | 105.3 | 1.3
CN1CCN(S(=O)(=O)c2ccc(NC(=O)C3CCCCC3)cc2)CC1 | 102.1 | 100.6 | 6.6 | 96.5 | 98.8 | 99.5 | x | x | x | x | x | x
CCCCCCc1nc2ccccc2c(=O)n1N | 101.4 | 104.9 | -11.4 | 99.5 | 101.5 | 98.4 | x | x | x | x | x | x
CCOC(=O)c1c(C)[nH]c(C(=O)COC(=O)CCNS(=O)(=O)c2ccc(NC(C)=O)cc2)c1C | 97.8 | 99.3 | 6.5 | 96.7 | 101.5 | 101.1 | x | x | x | x | x | x
Cc1cccc(NC(=O)[C@@H]2CCCN2C(=O)OC(C)(C)C)c1 | 101.7 | 111.4 | 19.7 | 103.9 | 102.5 | 109.0 | x | x | x | x | x | x
Cc1ccc(-c2nnc(Nc3ccc(O)cc3)c3ccccc23)cc1S(=O)(=O)NCCO | 101.0 | 107.2 | -0.4 | 105.6 | 107.6 | 94.0 | x | x | x | x | x | x
CCOc1ccc(-c2nc(CS(=O)(=O)CC(=O)NCc3ccc(F)cc3)c(C)o2)cc1 | 177.3* | 137.7 | -3.6 | 85.9 | 138.2 | 181.1* | 102.2 | 101.3 | 97.2 | 101.5 | 101.4 | x
Cc1ccccc1C(=O)N1CCC(C(=O)Nc2ccccc2N2CCCC2)CC1 | 94.0 | 90.0 | -4.7 | 96.6 | 94.9 | 98.3 | x | x | x | x | x | x
COc1cc(/C=C2\C(=O)N(CCC#N)N=C2C)c(Br)cc1OC(C)C | 92.0 | 89.4 | -4.2 | 105.2 | 86.5 | 192.3* | x | x | x | x | x | -0.41
COc1ccc([N+](=O)[O-])cc1NC(=S)Nc1ccccc1 | 95.8 | 100.1 | 7.0 | 93.8 | 107.4 | 98.9 | x | x | x | x | x | x
CCN1CCN(C(=O)c2ccc(C)c(S(=O)(=O)Nc3cccc(C)c3)c2)CC1 | 114.4 | 166.0* | -14.0 | 99.4 | 111.3 | 102.6 | 100.0 | 104.8 | 99.0 | 104.0 | 103.5 | x
O=C(Cn1nnc(-c2ccc(F)cc2)n1)Nc1cccc(S(=O)(=O)N2CCCC2)c1 | 96.8 | 100.2 | 1.6 | 94.7 | 95.0 | 100.4 | x | x | x | x | x | x
Cc1ccccc1NC(=O)C(NC1CCCCC1)C(C)C (centres undefined) | 149.3 | 92.8 | 2.5 | 56.3 | 74.2 | 92.7 | 102.2 | 103.1 | 98.2 | 98.7 | 104.1 | x
COc1ccc(CNC(=O)CN(C)S(=O)(=O)c2ccc(Br)s2)cc1 | 97.1 | 95.0 | -5.1 | 92.4 | 89.9 | 85.5 | x | x | x | x | x | x
CC1CC(C)CN(C(=O)COC(=O)CCC(=O)c2cccs2)C1 (centres undefined) | 97.4 | 79.4 | 0.2 | 85.8 | 110.9 | 165.5* | 99.0 | 101.5 | 97.3 | 108.6 | 105.6 | x
CSc1cccc(NC(=S)NCCCN2CCN(c3ccc(F)cc3)CC2)c1 | 103.9 | 93.8 | 7.2 | 101.0 | 105.2 | 100.1 | x | x | x | x | x | x
CN(C)S(=O)(=O)c1cccc(NC(=O)CN2C(=O)NC(Cc3ccccc3)C2=O)c1 (centres undefined) | 103.0 | 95.5 | 8.3 | 110.7 | 107.2 | 106.7 | x | x | x | x | x | x
